Screening results from PubChem BioAssay.
A selection: hits, their analogues and other compounds. The true share with any hit is near 3.6%.
Mdm2 MdmX PPI = inhibitors of human Mdm2-MdmX association, primary screen, cell-based, luminescence, split luciferase, SaOS-2, uHTS | Protein Mdm4 (Homo sapiens) + E3 ubiquitin-protein ligase Mdm2 (Homo sapiens), … | inhibition, % at 8 µM | AID 485346, 2010 | 330,000 compounds, 3% hits | SaOS-2 split-luciferase Mdm2/MdmX complementation;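 active means inhibition of at least 50% at 8 µM in the primary screen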
HSP90 refold inh = HSP90 inhibitors, primary screen, cell lysate, luminescence; Heat shock protein HSP 90 (rabbit reticulocyte lysate; luciferase refolding); Rabbit reticulocyte lysate, luciferase refolding luminescence, 3 h; inhibition, % at 5.6 µM; 290,000 compounds, 0.91% hits; AID 1789, 2009;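 active means inhibition above the screen-wide mean plus 3 SD, computed separately per campaign, cut at about 16% in these data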;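 further: 0% = DMSO wells and 100% = 60 µM geldanamycin wells; inhibitors lower the luminescence because luciferase stays unfolded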
KKLEB tox = cytotoxicity in KKLEB CF airway cells, primary screen, cytotoxicity control for CF NF-kB inhibitor project, cell-based, uHTS, fluorescence assay plates. activity change (cytotoxicity), % at 5 µM. KKLEB CF airway cells viability, ATPlite luminescence, overnight; stronger effect = lower value; cells stimulated with P. aeruginosa culture filtrate. AID 602141, 2011. 360,000 compounds, 0.36% hits;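 active means corrected activity change at or below -50% at 5 µM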
Peg3 prom inh = Peg3 promoter-driven luciferase inhibitors, primary screen, cell-based, HeLa, luciferase luminescence. HeLa PEG-Prom luciferase reporter, overnight. 360,000 compounds, 1.7% hits. inhibition, % at 20 µM;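 active means inhibition of at least 50% at 20 µM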
CF NFkB inh = inhibitors of PAF-induced NF-kB signaling, primary screen, cell-based, GFP fluorescence, uHTS; 360,000 compounds, 0.86% hits; AID 588850, 2011; KKLEB NF-kB-GFP reporter, GFP fluorescence overnight; inhibition, % at 5 µM;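 active means at least 50% inhibition at 5 µM, scaled per plate between neutral and stimulator controls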;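 further: PAF is a Pseudomonas aeruginosa culture filtrate used as stimulus; plate controls were PAF-stimulated DMSO wells for no effect and unstimulated DMSO wells for full effect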
LGR2 inh = inhibitors of bursicon-induced LGR2 CRE-luciferase signal, primary screen, cell-based, HEK293, CRE-luciferase reporter, bursicon stimulation. bursicon-stimulated, 4 h. 380,000 compounds, 0.35% hits. Drosophila bursicon receptor LGR2 (rickets). inhibition, % at 9.99 µM;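 active means drop in luminescence signal, shown as inhibition above about 50% in the replicate tests, limit read from the data, passing the limit was not always enough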;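 further: agonist challenge used bursicon conditioned medium at about half maximal strength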
The depositor's hits bear a star; . = no result given.

SMILES | Mdm2 MdmX PPI | HSP90 refold inh | KKLEB tox | Peg3 prom inh | CF NFkB inh | LGR2 inh
CO[C@@H]1CN(C)C(=O)c2ccc(NC(C)=O)cc2OC[C@@H](C)N(C(=O)c2cccnc2)C[C@H]1C | . | . | . | . | . | -6.3
COc1ccc(C=C2CCc3ccccc3C2=O)cc1 | . | . | -52.3* | -119.0 | 1.5 | 3.8
CC1=C(CO)C(=O)OC([C@@H](C)C2CC[C@H]3C4C[C@H]5O[C@]56[C@@H](O)C=CC(=O)[C@]6(C)C4CC[C@]23C)C1 (some centres not stated) | . | . | -3.1 | 109.4* | 84.6* | .
Cc1ccc2nc3n(c(=O)c2c1)-c1cc2ccccc2cc1C(=O)NC3Cc1ccc(O)cc1 (configuration not stated) | . | . | -6.9 | 69.1* | -21.9 | 6.9
Cc1ccc(CS/C(Nc2ccccc2C)=C(\C#N)C(=O)NCc2ccco2)c(C)c1 | -8.1 | 1.3 | -14.4 | 50.9* | -3.7 | .
O=C(C1CCCCC1)N1CC2(C1)[C@@H](c1ccccc1)[C@@H](CO)N2Cc1ccc(Cl)cc1 | . | . | . | . | . | -4.3
O=C(NC(c1ccc(-c2ccccc2)cc1)c1cnccn1)C1CCN(CCOc2ccc(F)cc2)CC1 (configuration not stated) | . | . | -30.7 | 50.0* | 33.4 | 9.1
O=C1Nc2ccc(Br)cc2/C1=C/C(=O)c1ccc2c(c1)OCO2 | 41.0 | 4.2 | -10.4 | 52.9* | 37.3 | 15.7
C[C@@H]1CN([C@@H](C)CO)C(=O)c2cc(NC(=O)C3CC3)ccc2O[C@@H]1CN(C)S(C)(=O)=O | . | . | . | . | . | -7.6
Cc1ccc(Sc2c(O)c3ccccc3n(C)c2=O)cc1 | . | -3.0 | 5.3 | 26.6 | -3.1 | 7.1
Cc1cccc(NC2=C/C(=N/S(=O)(=O)c3cccs3)c3ccccc3C2=O)c1 | . | 4.0 | -64.6* | 45.2 | 93.2* | -2.6
CC(=O)NCc1ccc(C(=O)CCl)cc1 | -3.5 | 0.5 | 13.5 | 52.7* | 2.1 | -29.4
O=C1NC(Cc2ccc(O)cc2)c2nc3cc(Cl)ccc3c(=O)n2-c2cc3ccccc3cc21 (configuration not stated) | . | . | -9.4 | 57.2* | 0.2 | 0.5
COc1cc(/C=C(\C#N)c2nc3ccccc3[nH]2)cc(Br)c1OCc1ccccc1 | 20.1 | -1.1 | -7.0 | 53.3* | -2.4 | 16.5
O=C(N[C@H]1CC[C@H](CCNS(=O)(=O)c2ccccc2Cl)O[C@H]1CO)c1ccccc1 | . | . | . | . | . | 10.3
Cc1cc(N2C(=O)C=CC2=O)c([N+](=O)[O-])cc1C | -10.0 | -4.3 | -1.1 | 105.4* | 65.5* | .
O=C(CN1CCOCC1)NCC[C@@H]1CC[C@H](NC(=O)c2ccccc2F)[C@@H](CO)O1 | . | . | . | . | . | 0.1
CCCNC(=O)N(C)C[C@H]1Oc2ncc(C3=CCCC3)cc2C(=O)N([C@@H](C)CO)C[C@@H]1C | . | . | . | . | . | 4.9
O=C(COC(=O)c1ccccc1NCCO)NCc1cccs1 | 0.1 | . | 15.3 | -33.4 | 2.3 | 4.4
C=CC(=O)Nc1cccc(Oc2nc(Nc3ccc(N4CCN(C)CC4)cc3OC)ncc2Cl)c1 | . | . | . | . | . | 36.1
COC(=O)[C@@H]1[C@@H](CO)[C@@H]2Cn3c(ccc(-c4cccc(OC)c4)c3=O)[C@@H]2N1Cc1nccs1 | . | . | . | . | . | -26.8
O=C1Nc2ccccc2/C1=C\C(=O)c1ccccc1 | 36.8 | 0.2 | -14.4 | 65.1* | 16.6 | 9.9
CC(=O)[C@@]1(O)CC[C@H]2[C@@H]3C[C@H](C)C4=CC(=O)C=C[C@]4(C)[C@@]3(F)[C@@H](O)C[C@@]21C | -29.1 | -0.7 | 24.9 | 4.5 | 71.6* | 3.5
